Screening data deposited in PubChem BioAssay by National Center for Advancing Translational Sciences (NCATS).
SMN2 splice enh: increases expression of the SMN2 splice variant. AID 1458. 210,000 compounds, 2.8% hits. Potency, µM (top dose mostly 46.1 µM), for inactives: at the highest dose activity change, positive = activation, most hits filed as activators. HEK293 SMN2-luciferase splicing reporter, luminescence, 30-36 h; further: % of control where 0% means no effect; nearly all actives have a fitted effect of over 55% in size
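HEK293 cells carry an SMN2 […]–luciferase reporter in which exon 7 inclusion puts luciferase in frame. Cells were plated 10-12 h before compound addition, then incubated 30-36 h at 37C. ONE-Glo luminescence was read; sodium butyrate at 4.5 mM final served as control.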
ELG1 genotoxic: genotoxicity induction in ELG1-luciferase HEK293T cells. HEK293T ELG1-luciferase reporter, luminescence, 16 h. Potency, µM (series often up to 46 µM), inactives show at the top dose activity change, positive = activation, most hits filed as activators. 330,000 compounds, 1.3% hits. AID 504466; further: % of control where 0% means no effect; nearly all actives have a fitted effect of over 60% in size
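Genotoxicity was scored as increased ELG1-luciferase reporter signal, measured by ONE-Glo luminescence (30 min, room temperature). Compound or vehicle exposure of the HEK293T reporter cells lasted 16 hr at 37°C.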
Rab9 prom act: activates the Rab9 promoter. Huh7 Rab9 promoter-luciferase reporter, luminescence, 24 h. Potency, µM (titrated, usually from 9.22 µM), without a hit: at the highest dose activation, negative = inhibition, usual class: activators. 320,000 compounds, 2.8% hits; further: % of control where 0% means no effect; nearly all actives have a fitted effect of over 60% in size
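Using Huh7 cells stably transfected with Rab9 promoter–luciferase, compounds were incubated 24 h at 37 °C, 5% CO2; luciferase luminescence was read 10 min after reagent addition.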
NPC1 promoter act: activates the NPC1 promoter; Huh7 NPC1 promoter luciferase reporter, 24 h; Potency, µM (doses to about 9.22 µM), for inactives: top-dose activation, usual class: activators; 320,000 compounds, 2.4% hits; AID 485313; further: % of control where 0% means no effect; nearly all actives have a fitted effect of over 60% in size
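Cells: Huh7 expressing luciferase under the NPC1 promoter, 1500/well. Seeded 2 h, compound added, incubated 24 h at 37 °C. Luciferase reagent, 10 min ambient, then luminescence.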
ELG1 DNA repair: blocks ELG1-dependent DNA repair in HEK293T cells; HEK293T ELG1-luciferase reporter, luminescence, 16 h; DNA damage induced by 5-fluorouridine; Potency, µM (top dose mostly 46.1 µM), for the others: at the highest dose activity change, negative = inhibition, most hits filed as inhibitors; 330,000 compounds, 2.3% hits; further: on the % scale 0 is the no-effect control and ±100 the full control effect; nearly all actives have a fitted effect of over 55% in size
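In this reporter screen, reduction of luminescence relative to DMSO vehicle indicated activity. Compounds and 5-fluorouridine were added together to 2,000 cells per well, incubated for 16 hr at 37 °C, then developed with ONE-Glo.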
FLuc counter: counter-screen for miR-21 project: firefly luciferase inhibitors or activators. P08659. purified FLuc, Km substrates, luminescence inhibition. Potency, µM (titrated, usually from 57.5 µM), for the others: top-dose activity change, negative = inhibition, usual class: inhibitors. 360,000 compounds, 6.9% hits;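 further: plate controls were vehicle for no effect and reference inhibitor for full effect; nearly all actives have a fitted effect of over 55% in size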
Target sequence (P08659 whole entry, looked up): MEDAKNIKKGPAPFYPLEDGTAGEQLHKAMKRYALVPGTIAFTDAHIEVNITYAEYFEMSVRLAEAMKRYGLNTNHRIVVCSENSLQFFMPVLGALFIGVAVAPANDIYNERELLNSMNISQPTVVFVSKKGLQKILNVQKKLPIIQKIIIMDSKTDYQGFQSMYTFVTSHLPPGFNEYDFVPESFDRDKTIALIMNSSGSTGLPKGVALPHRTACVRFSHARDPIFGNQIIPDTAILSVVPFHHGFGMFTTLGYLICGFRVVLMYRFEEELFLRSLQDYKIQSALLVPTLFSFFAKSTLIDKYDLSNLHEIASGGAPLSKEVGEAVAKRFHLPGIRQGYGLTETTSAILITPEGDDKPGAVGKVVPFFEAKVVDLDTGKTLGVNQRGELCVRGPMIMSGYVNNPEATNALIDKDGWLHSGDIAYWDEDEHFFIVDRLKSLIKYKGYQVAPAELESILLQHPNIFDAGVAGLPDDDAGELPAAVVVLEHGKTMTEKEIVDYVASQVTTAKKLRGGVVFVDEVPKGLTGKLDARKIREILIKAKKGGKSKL
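Purified P. pyralis luciferase, 10 nM final, with Km-level 10 uM D-luciferin and 10 uM ATP in 50 mM Tris acetate pH 7.5, 10 mM Mg acetate, 0.01% Tween-20, 0.05% BSA; 6-point qHTS titration about 60 µM downward; luminescence read.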
* marks the source's active call; other numbers are inactive results; u = inconclusive; x = not tested or not shown; [ ] = another dose, or the depositor's remark. Compounds with a hit are over-represented: about 9.2% of the library has one in this group of screens. The call rests on the fitted dose curve; in most records, active means well fitted curve in the direction sought with a large enough effect; inconclusive means small, poorly fitted or top-dose-only effect, or another doubt; inactive means no such curve, though single readings can be large; an effect the other way counts as inactive or inconclusive. Potency means the concentration at half of the fitted maximal effect.

SMILES	SMN2 splice enh	ELG1 genotoxic	Rab9 prom act	NPC1 promoter act	ELG1 DNA repair	FLuc counter
COc1ccc(-c2cn3c(n2)sc2cc(C(=O)NCc4ccccc4)ccc23)cc1	x	x	x	x	x	2%
Cc1ccnc(NC(=O)c2cc3ccccc3o2)c1	x	u	u	1.3µM*	u	0.27µM*
Cc1nn(Cc2cccc(C(=O)Nc3ccn(Cc4c(F)c(F)cc(F)c4F)n3)c2)c(C)c1[N+](=O)[O-]	-23%	-14%	3%	-5%	21µM*	0%
COc1ccccc1N1CCN(c2ccc(-c3ccccc3)nn2)CC1	u	u	0.28µM*	u	u	0.76µM*
CC1=C(c2ccc(C(C)C)cc2)S(=O)(=O)NC1=NCc1ccc(Cl)cc1	x	x	x	x	x	-4%
Cc1ccc(NC(=O)N/C=C/c2ccco2)c(C)c1	10%	4%	-1%	1%	15%	u
Cc1ccc(/C=C/C(=O)Nc2ccc(S(=O)(=O)Nc3ncccn3)cc2)cc1	-2%	7%	0%	-5%	0%	9.5µM*
O=C1C(c2c(O)[nH]c3ccccc23)=Nc2ccccc21	-16%	x	u	20%	x	-29%
C/C(=N/NC(=O)CN(c1ccccc1)S(=O)(=O)c1ccccc1)c1ccccc1O	x	-1%	-21%	-30%	13µM*	-6%
O=C(Nc1nc(-c2ccc3ccccc3c2)cs1)c1ccc(N2C(=O)CCC2=O)cc1	-22%	2%	-10%	-10%	-7%	-3%
COC(=O)CCn1nnc(-c2cccs2)n1	-7%	0%	-4%	-2%	18%	-1%
O=C(O)c1cccc(Nc2ncnc3ccccc23)c1	18%	1%	16%	0%	2%	19µM*
O=C(N/N=C/c1c[nH]c2ccc(Br)cc12)c1ccc2c(c1)OCO2	23%	-1%	-4%	-2%	3%	27µM*
COc1ccc2cc(C(=O)NCc3ccco3)c(=Nc3ccc(C(=O)O)cc3)oc2c1	-34%	14%	7%	7%	u	u
Cc1nnc(SCc2ccc3c(c2)OCO3)s1	13%	21µM*	u	21%	u	u
CCN1CCN(Cc2c(O)ccc3c(=O)c(-c4ccccc4OC)coc23)CC1	-13%	2%	-2%	0%	11%	0%
COc1ccccc1-c1nc(-c2ccccc2)[nH]c(=O)c1C#N	-3%	1%	12%	8%	3%	u
COc1ccc(NCc2nnc(SCC(=O)Nc3cc(C(F)(F)F)ccc3Cl)o2)cc1	6%	-1%	-3%	-2%	0%	17µM*
COc1ccccc1-c1noc(-c2ccco2)n1	13µM*	6.5µM*	3.2µM*	3.5µM*	u	11µM*
O=C(O)CCC(=O)Nc1ccc(/C=C/C(=O)C2CC2)cc1	x	13%	1%	2%	2%	-7%
CCN(C(=O)COC(=O)Cn1c(C)csc1=O)c1c(N)n(Cc2ccccc2)c(=O)[nH]c1=O	x	5%	-3%	0%	20%	3%
COc1cccc(-c2nn(-c3ccc(C)cc3)cc2C(=O)N2CCN(C3CCS(=O)(=O)C3)CC2)c1 (stereo unspecified)	x	-2%	1%	5%	u	15µM*
CC(=O)c1ccc(NC(=S)NCCc2cccc(Cl)c2)cc1	13µM*	u	2.8µM*	u	u	-22%
COc1ccccc1C(=O)NNC(=O)c1cccc([N+](=O)[O-])c1	u	u	u	11%	u	19µM*
O=C(NCCc1nc2ccccc2[nH]1)c1ccc(F)cc1	x	-2%	-1%	-4%	12%	11%
SMILES	SMN2 splice enh	ELG1 genotoxic	Rab9 prom act	NPC1 promoter act	ELG1 DNA repair	FLuc counter
CC(=O)NC(CC(=O)Nc1cc(Cl)ccc1-n1cncn1)c1ccccc1 (stereo unspecified)	x	-2%	-3%	-7%	16%	4%
Cc1cc(N2CCC(C(=O)N(CC(C)C)CC(C)C)CC2)n2nc(C)c(-c3ccc(Cl)cc3)c2n1	-12%	x	x	x	x	1%
Cc1cc(NC(=O)c2ccc3nc(-c4ccccc4)c(-c4ccccc4)nc3c2)no1	19%	11%	-8%	-7%	-10%	0%
COCCOC(=O)CSc1ncccc1-c1nc2cc(C)c(C)cc2[nH]1	16µM*	u	3.5µM*	u	u	2.1µM*
Brc1ccc(-c2ncc(-c3ccccc3)cn2)cc1	7.9µM*	0.82µM*	0.71µM*	0.5µM*	u	0.43µM*
CC(=O)N(/N=C1/C(=O)Nc2ccccc21)c1ccccc1	x	11%	u	u	u	-17%
CC1CCCC(C)N1C(=O)COC(=O)c1c[nH]c2ccccc12 (stereo unspecified)	x	-2%	27%	-1%	u	u
O=C(C1CCCN(S(=O)(=O)c2ccccc2)C1)N1CCCc2ccccc21 (stereo unspecified)	-47%	-8%	2%	1%	23µM*	-4%
Cc1ccc(Nc2ncc3c(n2)CC(C)CC3=O)c(C)c1 (stereo unspecified)	x	7.3µM*	u	27%	u	7.6µM*
CCCCNc1cc(C)nc(NCc2ccccc2)n1	-76%	-6%	-24%	-20%	15µM*	-2%
CCN(CC)C(=O)C1CCN(S(=O)(=O)c2ccc3c(c2)CCCN3C(=O)C2CCC2)CC1	x	-4%	-4%	1%	23µM*	0%
Cc1cccc(/C=C/C(=O)c2ccc(NC3=NCCCS3)cc2)c1	-20%	u	18%	8%	14%	13µM*
NC(=O)c1ccccc1NC(=O)CN1CCN(Cc2ccccc2)CC1	x	-1%	1%	-1%	-2%	-2%
CC(C(=O)O)C1CCC2C3CC=C4CC(O)CC[C@@]4(C)C3CC[C@]12C (stereo partly specified)	-6%	x	x	x	x	x
Nc1ccc(-c2nc3ccccc3o2)cc1	x	u	u	u	u	6.7µM*
C#CCCOC(=O)N1C2=NC(C(=O)OC)=C(C(=O)OC)[C@@H]3N(CC#CC)c4ccccc4[C@]23C[C@H]1C(=O)OC	-9%[9.22 µM]	x	x	x	x	x
O=C(c1cc(-c2ccco2)on1)N1CCCc2ccccc21	2%	8%	12%	14%	u	u
O=c1oc2ccccc2cc1-c1ccc(O)cc1O	2%	5%	-2%	-1%	16%	u
CC(C)CCN(C(=O)Cc1ccc(Cl)c(Cl)c1)c1c(N)n(Cc2ccccc2)c(=O)[nH]c1=O	-48%	-3%	13%	2%	-3%	0%
CC(Cc1ccco1)NC(=O)c1ccc(C(F)(F)F)cc1 (stereo unspecified)	x	8.2µM*	1µM*	0.71µM*	u	6.7µM*
Cc1ccc(Oc2nc(CN3CCOCC3)nc3sc4c(c23)CCC(C)C4)cc1 (stereo unspecified)	-18%	-6%	1%	-2%	26µM*	-2%
O=C(CCN1C(=O)C2CCCCC2C1=O)Nc1cc(F)ccc1F (stereo unspecified)	x	1%	-3%	-3%	11%	1%
O=C(c1ccc(Cl)cc1)N1CCN(CCOc2ccccc2)CC1	x	-14%	-4%	3%	-22%	-3%
